Experiment [1] can be described thus: NCI Yeast Anticancer Drug Screen. Data for the rad50 strain (AID 155).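 Also: 0% = growth of vehicle-only cultures of the same strain.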 To be noted: S. cerevisiae rad50 strain growth inhibition, hits give high values. In a few lines:
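Genetically altered yeast (DNA repair pathway); compound treatment; growth inhibition vs vehicle ctrl.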

A short description of experiment [2]: NCI Yeast Anticancer Drug Screen. Data for the mec2-1 strain (AID 157). Particulars: S. cerevisiae mec2-1 strain, hits give high values. In short, it runs like this: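 Growth inhibition is read against vehicle-treated controls after compound exposure of the mec2-1 yeast strain, which is defective in DNA damage repair or cell cycle control.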
Experiment [3] is described as follows: NCI Yeast Anticancer Drug Screen. Data for the sgs1 mgt1 strain (AID 161).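 Also: 0% = growth of cultures given vehicle only.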 To be noted: S. cerevisiae sgs1 mgt1 strain, hits give high values. In short, it runs like this:
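Compounds are added to genetically altered yeast, and growth is compared with cultures given vehicle alone to give percent inhibition.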

Experiment [4] in a line: NCI Yeast Anticancer Drug Screen. Data for the cln2 rad14 strain (AID 165).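 Also: 0% = growth equal to vehicle treated cultures.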 Particulars: S. cerevisiae cln2 rad14 strain, hits give high values. In a few lines:
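Growth inhibition, relative to vehicle-treated controls, is the read-out. The test organism is a yeast strain with defined genetic alterations, cln2 rad14.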

A short description of experiment [5]: NCI Yeast Anticancer Drug Screen. Data for the bub3 strain (AID 167). To be noted: S. cerevisiae bub3 mutant strain, hits give high values. In a few lines:
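Yeast carrying a defined mutation is treated with each compound, and growth is compared with that of vehicle-exposed cells to give inhibition.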

A short description of experiment [6]: NCI Yeast Anticancer Drug Screen. Data for the mlh1 rad18 strain (AID 175). To be noted: S. cerevisiae mlh1 rad18 strain growth inhibition, hits give high values. In a few lines: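 Cells of a genetically altered yeast strain, deficient in DNA damage repair, were treated with compound. Their growth was then compared with that of vehicle-treated cultures to give inhibition.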

Setting [7] is: at 5.0 µM (retest, dose inferred, filed as 0.5).
[8] abbreviates: at 50.0 µM (retest, dose inferred, filed as 5.0).

About 79,000 compounds went through this panel and 15% of them were active in at least one assay; those are over-represented in the sample as a whole. Values without a mark were called inactive. Active and inactive are the calls of the source. Rule as the data show it: active = growth inhibition above about 70%; inactive = the rest.

Take `CC1CC(C)C(C)C(CO)C1` (stereo not given): the growth inhibition in experiment [1] (setting [7]) was 8%; in experiment [1] (setting [8]), -3%; in experiment [1] (at 50.0 µM) it was -22.4%; in experiment [2] (setting [7]), 4%; in experiment [2] (setting [8]), -3%; in experiment [2] (at 50.0 µM), -3.2%. In addition, the growth inhibition in experiment [3] (setting [7]) is -8%; in experiment [3] (setting [8]), -1%; in experiment [3] (at 50.0 µM), -22.6%; in experiment [4] (setting [7]) it was -1%; in experiment [4] (setting [8]), -3%; in experiment [4] (at 50.0 µM), 40%. In addition, the growth inhibition is 0% in experiment [5] (setting [7]); 4% in experiment [5] (setting [8]); -0.05% in experiment [5] (at 50.0 µM); 6% in experiment [6] (setting [7]); -5% in experiment [6] (setting [8]); -12.2% in experiment [6] (at 50.0 µM).
Consider `O=C1OC(CCCl)(c2ccccc2)CC1CN1CCOCC1` (stereo not given), for which the growth inhibition in experiment [1] (setting [7]) was 10%; in experiment [1] (setting [8]), 81% (active); in experiment [1] (at 50.0 µM), 70% (active); in experiment [2] (setting [7]) it was -10%; in experiment [2] (setting [8]), 90% (active); in experiment [2] (at 50.0 µM), 57.9%. In addition, the growth inhibition is -2% in experiment [3] (setting [7]); 75% (active) in experiment [3] (setting [8]); 59% in experiment [3] (at 50.0 µM); 15% in experiment [4] (setting [7]); 56% in experiment [4] (setting [8]); 41.8% in experiment [4] (at 50.0 µM). In addition, the growth inhibition is 30% in experiment [5] (setting [7]); 94% (active) in experiment [5] (setting [8]); 71.5% (active) in experiment [5] (at 50.0 µM); -7% in experiment [6] (setting [7]); 91% (active) in experiment [6] (setting [8]); 73.6% (active) in experiment [6] (at 50.0 µM).
Consider `O=S(=O)(c1ccc(O)cc1)c1ccc(Cl)cc1`, for which the growth inhibition in experiment [1] (setting [7]) was -8%; in experiment [1] (setting [8]), 38%; in experiment [1] (at 50.0 µM) it was 44.3%; in experiment [2] (setting [7]), -11%; in experiment [2] (setting [8]), 20%; in experiment [2] (at 50.0 µM) it was 81.3% (active). In addition, the growth inhibition in experiment [3] (setting [7]) was -5%; in experiment [3] (setting [8]), 49%; in experiment [3] (at 50.0 µM), 79.5% (active); in experiment [4] (setting [7]), 4%; in experiment [4] (setting [8]), 35%; in experiment [4] (at 50.0 µM) it was 49.1%. Moreover, the growth inhibition in experiment [5] (setting [7]) was 0%; in experiment [5] (setting [8]) it was 46%; in experiment [5] (at 50.0 µM), 56.2%; in experiment [6] (setting [7]) it was 4%; in experiment [6] (setting [8]), 79% (active); in experiment [6] (at 50.0 µM) it was 48.2%.
For the compound `CCOC(=O)c1[nH]n(-c2ccccc2)c(=O)c1/C=N/C(=S)Nc1ccccc1OC`, the growth inhibition in experiment [1] (setting [7]) is -7%; in experiment [1] (setting [8]), -3%; in experiment [1] (at 50.0 µM) it was 0.4%; in experiment [2] (setting [7]), -14%; in experiment [2] (setting [8]) it was -11%; in experiment [2] (at 50.0 µM), -31.6%. The growth inhibition in experiment [3] (setting [7]) is -5%; in experiment [3] (setting [8]), -3%; in experiment [3] (at 50.0 µM), -18.1%; in experiment [4] (setting [7]), -23%; in experiment [4] (setting [8]), -12%; in experiment [4] (at 50.0 µM) it was 44.6%. In addition, the growth inhibition is 0% in experiment [5] (setting [7]); -9% in experiment [5] (setting [8]); 10.1% in experiment [5] (at 50.0 µM); -2% in experiment [6] (setting [7]); 1% in experiment [6] (setting [8]); -16.2% in experiment [6] (at 50.0 µM).
Turning to `O=C1Nc2ccccc2/C1=C\c1ccccn1`, the growth inhibition in experiment [1] (setting [7]) was 41%; in experiment [1] (setting [8]) it was 76% (active); in experiment [1] (at 50.0 µM), 68.7%; in experiment [2] (setting [7]) it was 22%; in experiment [2] (setting [8]) it was 60%; in experiment [2] (at 50.0 µM) it was 30.9%. In addition, the growth inhibition in experiment [3] (setting [7]) was 34%; in experiment [3] (setting [8]) it was 76% (active); in experiment [3] (at 50.0 µM) it was 48.7%; in experiment [4] (setting [7]) it was 32%; in experiment [4] (setting [8]) it was 38%; in experiment [4] (at 50.0 µM), 9%. Besides, the growth inhibition in experiment [5] (setting [7]) was 26%; in experiment [5] (setting [8]), 68%; in experiment [5] (at 50.0 µM), 56%; in experiment [6] (setting [7]) it was 49%; in experiment [6] (setting [8]), 86% (active); in experiment [6] (at 50.0 µM), 51%.
Turning to `C/C(=N/Nc1ccccc1)C(=O)O`, the growth inhibition in experiment [1] (setting [7]) is 18%; in experiment [1] (setting [8]), 97% (active); in experiment [1] (at 50.0 µM) it was 97.8% (active); in experiment [2] (setting [7]), 6%; in experiment [2] (setting [8]), 88% (active); in experiment [2] (at 50.0 µM), 97.8% (active). Further, the growth inhibition in experiment [3] (setting [7]) is 11%; in experiment [3] (setting [8]) it was 50%; in experiment [3] (at 50.0 µM), 97.7% (active); in experiment [4] (setting [7]), 8%; in experiment [4] (setting [8]), 96% (active); in experiment [4] (at 50.0 µM) it was 98% (active). In addition, the growth inhibition in experiment [5] (setting [7]) is 6%; in experiment [5] (setting [8]), 96% (active); in experiment [5] (at 50.0 µM) it was 97.4% (active); in experiment [6] (setting [7]) it was 28%; in experiment [6] (setting [8]), 98% (active); in experiment [6] (at 50.0 µM) it was 97.2% (active).
`CCC(CC)(C(=O)Nc1ccc2c(c1)c(=O)c1ccccc1n2C)C(=O)Nc1ccc2c(c1)c(=O)c1ccccc1n2C`: the growth inhibition in experiment [1] (setting [7]) was 7%; in experiment [1] (setting [8]), 97% (active); in experiment [1] (at 50.0 µM), 97% (active); in experiment [2] (setting [7]), -3%; in experiment [2] (setting [8]), 86% (active); in experiment [2] (at 50.0 µM), 77.7% (active). Also, the growth inhibition is -25% in experiment [3] (setting [7]); 71% (active) in experiment [3] (setting [8]); 70.8% (active) in experiment [3] (at 50.0 µM); -4% in experiment [4] (setting [7]); 75% (active) in experiment [4] (setting [8]); 73% (active) in experiment [4] (at 50.0 µM). Also, the growth inhibition in experiment [5] (setting [7]) was -10%; in experiment [5] (setting [8]) it was 78% (active); in experiment [5] (at 50.0 µM), 61.2%; in experiment [6] (setting [7]), -6%; in experiment [6] (setting [8]) it was 92% (active); in experiment [6] (at 50.0 µM), 95.7% (active).
For `c1cc[c]([Sn]([NH]c2ncnc3[nH]cnc23)([NH]c2ncnc3[nH]cnc23)[c]2ccccc2)cc1`, the growth inhibition is -10% in experiment [1] (setting [7]); 93% (active) in experiment [1] (setting [8]); 71% (active) in experiment [1] (at 50.0 µM); -6% in experiment [2] (setting [7]); 95% (active) in experiment [2] (setting [8]); 47.6% in experiment [2] (at 50.0 µM). Moreover, the growth inhibition in experiment [3] (setting [7]) was 2%; in experiment [3] (setting [8]), 96% (active); in experiment [3] (at 50.0 µM), 58.3%; in experiment [4] (setting [7]), -2%; in experiment [4] (setting [8]) it was 73% (active); in experiment [4] (at 50.0 µM), 29.4%. Further, the growth inhibition in experiment [5] (setting [7]) was -4%; in experiment [5] (setting [8]) it was 95% (active); in experiment [5] (at 50.0 µM), 57.4%; in experiment [6] (setting [7]), -7%; in experiment [6] (setting [8]), 94% (active); in experiment [6] (at 50.0 µM) it was 89.2% (active).
As for `CCN(CC)CCOc1ccc(/C=C/c2ccccc2)cc1`, the growth inhibition was 2% in experiment [1] (setting [7]); 99% (active) in experiment [1] (setting [8]); 73% (active) in experiment [1] (at 50.0 µM); 0% in experiment [2] (setting [7]); 99% (active) in experiment [2] (setting [8]); 77.7% (active) in experiment [2] (at 50.0 µM). Besides, the growth inhibition in experiment [3] (setting [7]) was 5%; in experiment [3] (setting [8]), 98% (active); in experiment [3] (at 50.0 µM) it was 93.7% (active); in experiment [4] (setting [7]) it was -5%; in experiment [4] (setting [8]), 99% (active); in experiment [4] (at 50.0 µM), 56.7%. The growth inhibition in experiment [5] (setting [7]) was 6%; in experiment [5] (setting [8]), 99% (active); in experiment [5] (at 50.0 µM), 93.4% (active); in experiment [6] (setting [7]), 3%; in experiment [6] (setting [8]) it was 99% (active); in experiment [6] (at 50.0 µM), 78% (active).
Consider `COc1ccc(OC)c2c(C(=O)O)c(C(C)c3ccccc3)ccc12` (stereo not given), for which the growth inhibition in experiment [1] (setting [7]) is -1%; in experiment [1] (setting [8]), 70% (active); in experiment [1] (at 50.0 µM), 85.8% (active); in experiment [2] (setting [7]), 3%; in experiment [2] (setting [8]) it was 73% (active); in experiment [2] (at 50.0 µM) it was 91.2% (active). The growth inhibition is 2% in experiment [3] (setting [7]); 64% in experiment [3] (setting [8]); 91.2% (active) in experiment [3] (at 50.0 µM); 1% in experiment [4] (setting [7]); 74% (active) in experiment [4] (setting [8]); 96.2% (active) in experiment [4] (at 50.0 µM). Further, the growth inhibition was -6% in experiment [5] (setting [7]); 65% in experiment [5] (setting [8]); 81.7% (active) in experiment [5] (at 50.0 µM); 3% in experiment [6] (setting [7]); 75% (active) in experiment [6] (setting [8]); 92.3% (active) in experiment [6] (at 50.0 µM).

The record behind these values is PubChem BioAssay (NCI).
